Reference: PubChem BioAssay (NCI)
This is part of a sample that, as a whole, favours compounds with a hit. Of some 79,000 tested, about 15% had one in any assay. Activity calls are given as the source filed them. No stated cut-off is given here; in the data, active means growth inhibition above about 70%; inactive means the rest.

Assays:
[1] = NCI Yeast Anticancer Drug Screen. Data for the rad52 strain (AID 147);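 further: 0% = growth of vehicle-treated control cultures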; settings: S. cerevisiae rad52 mutant growth inhibition, stronger effect = higher value
Procedure, shortened: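 Inhibition of yeast growth, referenced to vehicle controls, was the measured output for a strain with defective DNA damage repair.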

[2] = NCI Yeast Anticancer Drug Screen. Data for the wt1 strain (AID 149);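 further: 0% = growth of vehicle-treated wt1 cultures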; settings: S. cerevisiae wt1 strain (SPY 50644) growth inhibition, stronger effect = higher value
Procedure, shortened: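 Measured: growth of wt1 yeast under compound versus vehicle treatment, reported as inhibition.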

[3] = NCI Yeast Anticancer Drug Screen. Data for the rad50EPP+ strain (AID 151);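 further: 0% = growth of vehicle-treated control cultures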; settings: S. cerevisiae rad50 mutant strain, stronger effect = higher value
Procedure, shortened: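 Genetically defined yeast (rad50EPP+, DNA damage repair alteration) is grown with compound, and inhibition of growth is expressed relative to vehicle-treated controls.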

[4] = NCI Yeast Anticancer Drug Screen. Data for the mgt1 strain (AID 153); settings: S. cerevisiae mgt1 mutant growth inhibition, stronger effect = higher value
Procedure, shortened: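 In the mgt1 strain, test compounds were added and growth inhibition was determined relative to vehicle-treated controls.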

[5] = NCI Yeast Anticancer Drug Screen. Data for the rad50 strain (AID 155);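 further: 0% = growth of vehicle-only cultures of the same strain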; settings: S. cerevisiae rad50 strain growth inhibition, stronger effect = higher value
Procedure, shortened: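 Growth of the mutant yeast was measured after compound exposure and referenced to vehicle-treated cultures.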

[6] = NCI Yeast Anticancer Drug Screen. Data for the mec2-1 strain (AID 157); settings: S. cerevisiae mec2-1 strain, stronger effect = higher value
Procedure, shortened: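 Each compound was tested on mec2-1 yeast, a strain altered in DNA damage repair or cell cycle control. Growth inhibition is reported relative to vehicle.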

[7] = NCI Yeast Anticancer Drug Screen. Data for the rad14 strain (AID 159);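 further: 0% = growth of vehicle-treated control cultures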; settings: S. cerevisiae rad14 strain growth inhibition, stronger effect = higher value
Procedure, shortened: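 Here, inhibition of yeast growth was measured after compound exposure, using a strain with a genetic defect in DNA damage repair and vehicle-treated cultures as the reference.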

[8] = NCI Yeast Anticancer Drug Screen. Data for the sgs1 mgt1 strain (AID 161);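 further: 0% = growth of cultures given vehicle only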; settings: S. cerevisiae sgs1 mgt1 strain, stronger effect = higher value
Procedure, shortened: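 Read-out: growth inhibition vs vehicle controls. Cells: mutant yeast strain deficient in DNA damage repair.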

[9] = NCI Yeast Anticancer Drug Screen. Data for the CLN2oe strain (AID 163);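 further: 0% = growth of vehicle-only control cultures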; settings: S. cerevisiae CLN2oe strain, stronger effect = higher value
Procedure, shortened: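 First, the altered yeast strain was treated with each compound; second, its growth was measured; finally, inhibition was derived by comparison with vehicle controls.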

[10] = NCI Yeast Anticancer Drug Screen. Data for the cln2 rad14 strain (AID 165);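 further: 0% = growth equal to vehicle treated cultures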; settings: S. cerevisiae cln2 rad14 strain, stronger effect = higher value
Procedure, shortened: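 Test compounds were added to cln2 rad14 yeast cultures; inhibition of growth was then determined by comparison with vehicle treatment.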

[11] = NCI Yeast Anticancer Drug Screen. Data for the bub3 strain (AID 167); settings: S. cerevisiae bub3 mutant strain, stronger effect = higher value
Procedure, shortened: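 Whole-cell yeast assay. The mutant strain was incubated with compounds, and growth inhibition was determined by comparison with vehicle-treated cells.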

[12] = NCI Yeast Anticancer Drug Screen. Data for the wt2 strain (AID 169);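 further: 0% = growth of vehicle-treated yeast cultures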; settings: S. cerevisiae wt2 strain growth inhibition, stronger effect = higher value
Procedure, shortened: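 The panel's yeast strains carry defined changes in DNA repair or cell cycle genes. Each strain is grown with compound, and growth loss is scored relative to vehicle.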

[13] = NCI Yeast Anticancer Drug Screen. Data for the mlh1 strain (AID 171);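 further: 0% = growth of vehicle-treated control cultures of the same strain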; settings: S. cerevisiae mlh1 strain growth inhibition, stronger effect = higher value
Procedure, shortened: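 Inhibition values reflect reduced yeast growth in the presence of compound, referenced to vehicle controls, using a strain chosen for its alteration in DNA repair or cell cycle control.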

[14] = NCI Yeast Anticancer Drug Screen. Data for the sgs1 strain (AID 173);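 further: 0% = growth of vehicle-only control cultures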; settings: S. cerevisiae sgs1 mutant, stronger effect = higher value
Procedure, shortened: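 Vehicle-treated cultures served as reference for growth inhibition of a yeast strain altered in DNA damage repair or cell cycle control after compound exposure.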

[15] = NCI Yeast Anticancer Drug Screen. Data for the mlh1 rad18 strain (AID 175); settings: S. cerevisiae mlh1 rad18 strain growth inhibition, stronger effect = higher value
Procedure, shortened: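 Inhibition values reflect reduced growth of mutant yeast versus vehicle-treated controls following compound exposure; the mutations affect DNA damage repair.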

[16] = NCI Yeast Anticancer Drug Screen. Data for the rad18 strain (AID 177); settings: S. cerevisiae rad18 mutant growth inhibition, stronger effect = higher value
Procedure, shortened: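 Steps: expose repair-mutant yeast to compound; measure growth; express as inhibition relative to vehicle control.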

[17] = at 5.0 µM (retest, dose inferred, filed as 0.5)
[18] = at 50.0 µM (retest, dose inferred, filed as 5.0)

Measured: growth inhibition

O=C(NNC(=O)OCC(Cl)(Cl)Cl)OCC(Cl)(Cl)Cl
active: [4]; at 33.0 µM 91% | [4]; at 100.0 µM 97% | [8]; [18] 96% | [8]; at 50.0 µM 90.3% | [12]; at 33.0 µM 89% | [12]; at 100.0 µM 96% | [13]; at 33.0 µM 88% | [13]; at 100.0 µM 96% | [14]; at 33.0 µM 92% | [14]; at 100.0 µM 97%
inactive: [1]; at 1.2 µM 0% | [1]; at 3.7 µM 0% | [1]; at 11.0 µM 2% | [1]; at 33.0 µM 2% | [1]; at 100.0 µM 31% | [2]; at 1.2 µM -1% | [2]; at 3.7 µM -2% | [2]; at 11.0 µM -3% | [2]; at 33.0 µM -3% | [2]; at 100.0 µM 11% | [3]; at 1.2 µM 0% | [3]; at 3.7 µM -2% | [3]; at 11.0 µM -1% | [3]; at 33.0 µM 0% | [3]; at 100.0 µM 11% | [4]; at 1.2 µM 0% | [4]; at 3.7 µM -4% | [4]; at 11.0 µM 48% | [5]; at 1.2 µM -1% | [5]; at 3.7 µM 0% | [5]; [17] -12% | [5]; at 11.0 µM 0% | [5]; at 33.0 µM 1% | [5]; [18] 1% | [5]; at 50.0 µM 20.6% | [5]; at 100.0 µM 23% | [6]; at 1.2 µM -6% | [6]; at 3.7 µM -8% | [6]; [17] -6% | [6]; at 11.0 µM -4% | [6]; at 33.0 µM 4% | [6]; [18] 6% | [6]; at 50.0 µM 20.9% | [6]; at 100.0 µM 32% | [7]; at 1.2 µM 1% | [7]; at 3.7 µM 1% | [7]; at 11.0 µM 3% | [7]; at 33.0 µM 6% | [7]; at 100.0 µM 26% | [8]; [17] 0% | [9]; at 1.2 µM -1% | [9]; at 3.7 µM -5% | [9]; at 11.0 µM -2% | [9]; at 33.0 µM 9% | [9]; at 100.0 µM 38% | [10]; [17] 4% | [10]; [18] 11% | [10]; at 50.0 µM -12.9% | [11]; at 1.2 µM -3% | [11]; at 3.7 µM -8% | [11]; [17] -5% | [11]; at 11.0 µM -6% | [11]; at 33.0 µM -4% | [11]; [18] 7% | [11]; at 50.0 µM 6.9% | [11]; at 100.0 µM 20% | [12]; at 1.2 µM -2% | [12]; at 3.7 µM -4% | [12]; at 11.0 µM 29% | [13]; at 1.2 µM -1% | [13]; at 3.7 µM -2% | [13]; at 11.0 µM 20% | [14]; at 1.2 µM -3% | [14]; at 3.7 µM -1% | [14]; at 11.0 µM 42% | [15]; [17] -1% | [15]; [18] 3% | [15]; at 50.0 µM 0.3% | [16]; at 1.2 µM -1% | [16]; at 3.7 µM 0% | [16]; at 11.0 µM 3% | [16]; at 33.0 µM 13% | [16]; at 100.0 µM 53%

CC[C@](O)(C(=O)O)c1cc2n(c(=O)c1CO)Cc1cc3ccccc3nc1-2
inactive: [2]; at 1.2 µM 0% | [2]; at 3.7 µM 10% | [2]; at 11.0 µM 67% | [4]; at 1.2 µM -1% | [4]; at 3.7 µM 7% | [4]; at 11.0 µM 67% | [6]; at 1.2 µM 14%
active: [1]; at 1.2 µM 92% | [1]; at 3.7 µM 94% | [1]; at 11.0 µM 95% | [1]; at 33.0 µM 96% | [1]; at 100.0 µM 96% | [2]; at 33.0 µM 92% | [2]; at 100.0 µM 94% | [3]; at 1.2 µM 80% | [3]; at 3.7 µM 93% | [3]; at 11.0 µM 96% | [3]; at 33.0 µM 97% | [3]; at 100.0 µM 98% | [4]; at 33.0 µM 80% | [4]; at 100.0 µM 95% | [5]; at 1.2 µM 95% | [5]; at 3.7 µM 97% | [5]; [17] 97% | [5]; at 11.0 µM 97% | [5]; at 33.0 µM 97% | [5]; [18] 98% | [5]; at 50.0 µM 98.3% | [5]; at 100.0 µM 97% | [6]; at 3.7 µM 82%
